# Results as given in PubChem BioAssay (NCI).
# The panel holds about 83,000 compounds, 20% with a hit somewhere; the sample as a whole holds those more often.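 Results are percent growth after 48 hours of single-concentration exposure. 100 means growth as in untreated cells, lower positive values show inhibition; negative values down to -100 show cell death.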 Unmarked numbers belong to inactive results. Active and inactive are the calls of the source. Rule for the calls: active = growth percent below 10; inactive = the rest.
# Columns and labels:
# Assay in all cases: NCI-60 one-dose screen, 48 h (100 = growth as untreated, 0 = no growth, -100 = all killed)
# Conditions in all cases: 10 µM unless noted
# SR leukemia = tested on: SR leukemia
# RPMI-8226 leukemia = tested on: RPMI-8226 leukemia
# OVCAR-8 ovarian = tested on: OVCAR-8 ovarian
# OVCAR-5 ovarian = tested on: OVCAR-5 ovarian
# OVCAR-4 ovarian = tested on: OVCAR-4 ovarian
# SK-OV-3 ovarian = tested on: SK-OV-3 ovarian
# IGROV1 ovarian = tested on: IGROV1 ovarian
# OVCAR-3 ovarian = tested on: OVCAR-3 ovarian
# HS 578T breast = tested on: HS 578T breast
# NCI/ADR-RES ovarian = tested on: NCI/ADR-RES ovarian
# T-47D breast = tested on: T-47D breast
# BT-549 breast = tested on: BT-549 breast
# MDA-MB-435 melanoma = tested on: MDA-MB-435 melanoma
# SW-620 colon = tested on: SW-620 colon
# MCF7 breast = tested on: MCF7 breast
# HCT-116 colon = tested on: HCT-116 colon
# HCC-2998 colon = tested on: HCC-2998 colon
# KM12 colon = tested on: KM12 colon
Compound,growth (SR leukemia),growth (RPMI-8226 leukemia),growth (OVCAR-8 ovarian),growth (OVCAR-5 ovarian),growth (OVCAR-4 ovarian),growth (SK-OV-3 ovarian),growth (IGROV1 ovarian),growth (OVCAR-3 ovarian),growth (HS 578T breast),growth (NCI/ADR-RES ovarian),growth (T-47D breast),growth (BT-549 breast),growth (MDA-MB-435 melanoma),growth (SW-620 colon),growth (MCF7 breast),growth (HCT-116 colon),growth (HCC-2998 colon),growth (KM12 colon)
COc1ccc(Nc2ncc(C(N)=O)c(NCCCNC(=O)C3CCC3)n2)cc1,65.1%,72.9%,62.6%,109%,81%,36.6%,66.8%,88.8%,71.5%,100%,102%,24.5%,84%,50.9%,64%,54%,98.5%,29.3%
N#C/C(=C\c1ccc(-c2ccc(Cl)cc2)o1)c1ccc(Cl)cc1,59.6%,44.8%,58.4%,68.1%,-14.1% (active),75.5%,23.6%,56.4%,29.8%,60%,51.2%,79.5%,85.1%,66.2%,62.1%,12.7%,96.4%,88.9%
CC(=O)c1c(Nc2ccc(F)c(F)c2F)[nH]c2c(F)cc(F)cc2c1=O,8.21% (active),-10.6% (active),5.38% (active),12.8%,12.1%,-4.26% (active),16.2%,7.99% (active),4.13% (active),1.67% (active),-14.3% (active),2.13% (active),-14.4% (active),7.98% (active),0.843% (active),3.09% (active),7.96% (active),2.32% (active)
CCCCn1sc(=O)n(Cc2ccc(CNC(=O)OCc3ccc4c(Br)cc(Br)c(O)c4n3)cc2)c1=O,5.73% (active),18.7%,13.7%,52%,51.7%,34.6%,15.7%,-0.408% (active),18.6%,9.82% (active),69.9%,-16.2% (active),-35.4% (active),24.5%,12%,7.95% (active),24.8%,2.42% (active)
CN(C)c1ccc(/C=C/C(=O)c2ccc(Nc3nc(Nc4ccc(F)cc4)nc(Nc4ccc(Cl)cc4)n3)cc2)cc1,4.77% (active),30.5%,48.8%,74.2%,76.5%,108%,72.4%,89.2%,77.2%,66.4%,50.4%,75.7%,56.2%,92.3%,56.7%,58.7%,111%,73.8%
Cn1cc(-c2csc(-c3cn(C)c4ccc(Br)cc34)n2)c2cnccc21,-29.6% (active),-37.3% (active),-49.4% (active),-67.3% (active),-50.9% (active),96.5%,-91.5% (active),-92.9% (active),-40% (active),-69.5% (active),-47.3% (active),86.2%,-87.6% (active),-70% (active),-74.7% (active),-89.8% (active),-84.3% (active),-87.4% (active)
C[C@H]1[C@H](C)CC[C@]2(C(=O)O)CC[C@]3(C)C(=CC[C@@H]4[C@@]5(C)C[C@@H](Cc6cn([C@@H]7O[C@H](CO)[C@@H](O)[C@H](O)[C@H]7O)nn6)[C@H](O)C(C)(C)[C@@H]5CC[C@]43C)[C@H]12,105%,98.3%,97.8%,97.2%,91.7%,88.5%,107%,107%,103%,106%,93.5%,102%,101%,97.6%,92.7%,92%,107%,108%
O=C(/C=C/c1cccc(Cl)c1)c1cccc(OCCCCOc2cccc(C(=O)/C=C/c3cccc(Cl)c3)c2)c1,39.5%,-26.8% (active),97.3%,109%,93.3%,113%,88.9%,91.9%,95.8%,99.7%,75.8%,92.6%,70.9%,75.1%,12.6%,-13.7% (active),85.5%,70.5%
COc1ccc(Cn2cc(C(=O)N=Nc3c(O)[nH]c4c(Cl)cccc34)nn2)cc1,80.3%,106%,97.4%,123%,104%,113%,103%,113%,97.5%,105%,100%,111%,101%,99.7%,84.3%,91.6%,99.3%,107%
O=C(OC[C@@H]1CO1)c1cccc2c(=O)c3ccccc3[nH]c12,9.87% (active),-11.7% (active),-56% (active),-21.4% (active),-27% (active),-38.5% (active),-13.7% (active),-25.7% (active),-21.5% (active),-16.3% (active),-9.67% (active),-31.6% (active),-81.7% (active),-24.7% (active),0.0356% (active),2.66% (active),-66.2% (active),-65.5% (active)
Cc1nc2sc(C(=O)Nc3ccccc3)c(N)c2cc1C(=O)/C=C/c1ccccc1,11.7%,-33.9% (active),-1.16% (active),16.6%,4.43% (active),35.4%,-7.01% (active),-47.5% (active),12%,-10.7% (active),1.62% (active),-7.07% (active),-38.2% (active),-37.6% (active),3.7% (active),-66.9% (active),-80.5% (active),-42.1% (active)
CCN(C(=O)N1CCN(c2cc3c(cc2F)c(=O)c(C(=O)O)cn3C2CC2)CC1)c1nc(-c2ccc(C)cc2)cs1,17.2%,14.8%,11.5%,21.7%,31.5%,-10.4% (active),6.38% (active),9.01% (active),18.3%,2.74% (active),25.5%,-11.3% (active),16.2%,18.5%,6.09% (active),12.4%,21.1%,10.6%
C(/C=C/c1ccccc1)=Nc1ccc(CCc2ccc(N=C/C=C/c3ccccc3)cc2)cc1,47.3%,94.5%,83.5%,93.6%,101%,98.6%,85.8%,132%,108%,80.9%,97.5%,91.9%,115%,51.6%,69.2%,54.1%,108%,106%
NC(CSC(c1ccccc1)(c1ccccc1)c1ccc2c(c1)OCO2)C(=O)O (stereo not drawn),5.57% (active),-7.99% (active),19.4%,41%,70.7%,15.2%,42.2%,3.46% (active),15.7%,53.9%,30.2%,22.7%,-58% (active),12.9%,10.3%,7.34% (active),9.26% (active),13.1%
COc1ccc(C2=NN(C(=O)c3cc(OC)c(OC)c(OC)c3)C(c3ccc(N(C)C)cc3)C2)cc1 (stereo not drawn),15.3%,-27.9% (active),29.3%,64.7%,35.2%,35.4%,-8.59% (active),5.03% (active),13.6%,-5.85% (active),56.8%,28.4%,-30.4% (active),28.3%,15%,11.8%,1.81% (active),23.3%
CCOC(=O)c1c2c(n3c1NCC3)-c1ccccc1C2=O,100%,105%,99.4%,89.4%,99.7%,104%,67.3%,92.1%,106%,102%,97.7%,86.9%,90.8%,91.8%,90.6%,103%,91.4%,103%
